Assay outcomes: PubChem BioAssay, National Center for Advancing Translational Sciences (NCATS)
In the library only some 7.3% were active in any assay of this set; here they are far more common.
HCMV antiviral = blocks human cytomegalovirus replication | HFF cells, HCMV-luciferase reporter, 72 h; stronger effect = lower value | activity change, negative = inhibition, % at 57.5 µM | 410,000 tested, 4.5% active; in the data active = activity change below about -60%; inconclusive = no clear call, values can overlap the other calls; inactive = above about -39%
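Screen run at 2 compound doses on HFFs infected with reporter HCMV, MOI 1 PFU/cell. Luciferase activity from cell lysates at 72 h post infection gave inhibition relative to buffer-only and Salinomycin wells.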
Vaccinia Venus = inhibitors of vaccinia virus (Venus reporter); Vaccinia virus Venus reporter expression, fluorescence; Potency, µM (series often up to 36.5 µM), without a hit: at the highest dose activity change, negative = inhibition, hits mostly inhibitors; AID 720580; 330,000 tested, 0.46% active; calls by dose curve; tested in A549 cells; also: potency is read from the fitted curve at half-maximal effect; nearly all actives have a fitted effect of over 30% in size
FMDV antiviral = blocks foot and mouth disease virus; FMDV antiviral cell-based qHTS; 410,000 tested, 1.2% active; Potency, µM (top dose mostly 57.9 µM), without a hit: at the highest dose activity change, negative = inhibition, usual class: inhibitors; AID 1159524; calls by dose curve; tested in HEK293T cells; also: read-out not given here; potency is read from the fitted curve at half-maximal effect; nearly all actives have a fitted effect of over 45% in size
VACV mCherry inh = inhibitors of vaccinia virus infection (mCherry reporter signal); Vaccinia virus mCherry reporter infection, fluorescence; Potency, µM (highest dose often 36.5 µM), without a hit: top-dose activity change, negative = inhibition, actives largely listed as inhibitors; 310,000 tested, 0.63% active; calls by dose curve; tested in A549 cells; also: potency is read from the fitted curve at half-maximal effect; nearly all actives have a fitted effect of over 35% in size
HCV inhibitor = HCV inhibition. Huh7.5.1 HCVcc-Cre infection, luciferase reporter, 44 h. Potency, µM (highest dose often 41.8 µM), for inactives: at the top dose activity change, negative = inhibition, most hits filed as inhibitors. 340,000 tested, 3.4% active; active = well fitted inhibition curve with a large enough effect; inconclusive = small, poorly fitted or top-dose-only effect, or another doubt; inactive = no such curve, though single readings can be large or run the other way; also: potency is read from the fitted curve at half-maximal effect
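Antiviral activity was scored by luciferase reporter output from cells infected with HCVcc-Cre (~0.5 moi) in presence of compound, 44 h infection period, cells seeded 1,000/well 4 h prior.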
Numbers without * were called inactive; i = inactive; ? = inconclusive; · = not tested or not shown; [ ] = remark or other dose. % is scaled to controls: 0 for no effect and ±100 for the full control effect.

SMILES	HCMV antiviral	Vaccinia Venus	FMDV antiviral	VACV mCherry inh	HCV inhibitor
O=C(COc1ccccc1[N+](=O)[O-])Nc1ccc(NC(=O)c2cc3ccccc3o2)cc1	?	-8.3%	-18.2%	i	11.2µM*
CCOC(=O)/C=c1\s/c(=C\c2ccc3c(c2)OCCO3)c(=O)n1CC(=O)NCC1CCCO1 (configuration not stated)	12.3	13.4%	-11.1%	6.9%	-5.9%
NC(C(=O)O)C1CC(Cl)=NO1 (configuration not stated)	·	·	·	·	1.9%[8.37 µM]
O=C(N/N=C/CCc1ccccc1)c1ccc(CN2c3cccc4cccc(c34)S2(=O)=O)cc1	?	-15.7%	39.8µM*	-19.8%	-17.2%
CCOC(=O)c1c(C)[nH]c(C(=O)OCC(=O)NCc2ccc(OC)c(OC)c2)c1C	-16.5	-27.4%	?	-12.5%	10µM*
CN(CC(=O)Nc1ccccc1Br)C(=O)c1ccccc1OCc1ccc(Cl)cc1	-8.9	-34.6%	?	0.1µM*	?
Cc1c(C)n(C)c2ccc(C(=O)NCCc3ccco3)cc12	-20.7	·	46.6%	·	?
C=CCNC(=O)c1c[nH]c2ccc(S(=O)(=O)N(C)c3ccc(OCC)cc3)cc2c1=O	-66.5*	·	0.1%	·	?
Cn1c(=O)c2c(nc(Oc3ccccc3Cl)n2C)n(C)c1=O	-79.3*	-5.7%	?	-0.9%	1.4%
Cc1nn(-c2ccccc2)c(OC(=O)c2ccccc2Br)c1S(=O)(=O)c1ccccc1	-6.0	0.9%	-8.0%	-8.1%	·
c1ccc2c(-c3ccncc3)c[nH]c2c1	-18.3	6.8%	-9.6%	-20.8%	7.94µM*
CCOc1ccc(-c2noc(CSc3nnc(-c4ccccc4)n3-c3ccccc3)n2)cc1	-14.5	-25.3%	?	-18.0%	·
CCOc1ccc(S(=O)(=O)c2c(C(=O)c3ccccc3)cnc3cc4c(cc23)OCCO4)cc1	-75.9*	-19.0%	28.8%	?	2.3%
C[C@H](CO)N1C[C@H](C)[C@H](CN(C)C(=O)Nc2ccc(F)cc2)Oc2ncc(Br)cc2C1=O	8.5	·	·	·	·
CC(=O)c1cccc(Nc2ncnc3c2cnn3-c2cccc(Cl)c2)c1	17.7	-8.0%	-14.0%	-18.8%	·
CCCN(C(=O)c1cc(S(=O)(=O)N2CCc3ccccc32)cn1C)c1ccc(OCC)cc1	-74.7*	-11.9%	-8.0%	-14.5%	·
COCCNC(=O)COc1ccc(OCCNC[C@H](O)COc2ccccc2)cc1	·	-14.3%	-17.0%	i	·
CC(C)c1ccc(S(=O)(=O)c2cnc(SCC(=O)Nc3cccc(C(F)(F)F)c3)nc2N)cc1	-24.0	-8.2%	?	3.1%	·
O=C(CN1CCN(c2ccc(O)cc2)CC1)Nc1cc([N+](=O)[O-])ccc1Cl	-68.5*	-7.5%	?	-2.7%	1.3%
O=[N+]([O-])c1ccc(S(=O)Cc2ccccc2)c([N+](=O)[O-])c1 (configuration not stated)	-96.9*	-15.5%	14.1µM*	-6.4%	?
COc1cc(CNCc2ccccn2)ccc1OCc1ccccc1Cl	-66.8*	-22.2%	?	-21.1%	?
O=C(CCN1C(=O)/C(=C\c2cccs2)SC1=S)Nc1ccc(C(=O)O)cc1	-21.0	·	-9.1%	·	8.7%
Cc1cc2n(n1)C(c1cn(-c3ccccc3)nc1C)Nc1ccccc1-2 (configuration not stated)	-25.8	·	-4.0%	·	-22.4%
COc1ccccc1NC(=O)c1sc2ncn(Cc3cccc(C)c3)c(=O)c2c1C	-101.6*	-6.4%	·	-3.2%	6.2%
Cc1ccc2occ(CC(=O)N3CCN(c4cccc(Cl)c4)CC3)c2c1	-70.8*	-10.3%	-21.9%	i	·
SMILES	HCMV antiviral	Vaccinia Venus	FMDV antiviral	VACV mCherry inh	HCV inhibitor
CC[C@]12c3[nH]c4cc(-c5ccco5)ccc4c3CCN1C(=O)[C@@H](CC(=O)NCCCN(C)C)C[C@@H]2C(=O)N1CCN(C(=O)c2ccco2)CC1	-1.0	-9.5%	-11.8%	i	1.8%
COc1ccc[n+](CC(=O)c2ccc(F)cc2)c1	·	-7.1%	·	-15.6%	·
Brc1ccc(-c2csc(N3CCOCC3)n2)cc1	6.6	·	36.3%	·	11.2µM*
CCOC(=O)c1c(-c2ccccc2)oc2ccc(O)c(CN3CCN(C)CC3)c12	-66.4*	?	-22.3%	?	12.6µM*
COc1cc(CC(=O)OCC(=O)c2ccc[nH]2)cc(OC)c1OC	-9.4	·	2.0%	·	5.0%
CCOc1ccccc1C(=O)NCc1ccc2c(c1)CCN2C(=O)c1ccccc1	-77.8*	-24.0%	-28.1%	?	·
COc1ccc(NC(=O)N2CCN(c3ccc([N+](=O)[O-])cc3)CC2)cc1OC	-34.2	-8.4%	-28.5%	i	10µM*
